This note sets out measurements from PubChem BioAssay (NCATS).

Results filed as inconclusive are left out. A number with no mark means an inactive call. Activity calls are given as the source filed them. Calls follow the shape of the dose curve; as a rule, active = well fitted cell-killing curve with a large enough effect; inconclusive = small, poorly fitted or top-dose-only effect; inactive = flat fitted curve, though single readings scatter.
Potency is read from the fitted curve at half-maximal effect.

The nature of the assay: Quantitative highthroughput screen to assess conditional lethalithy of NOMO1 cells grown in RPMI1640 with untreated serum (RPMI+s) (AID 1963876). Also: nearly all actives have a fitted effect of over 35% in size. The conditions noted are these: NOMO1 AML cells in RPMI+serum, CellTiter-Glo viability, 48 h; series mostly up to 45.8 µM; viability: at the top concentration. From the text: Assay Provider: Jason Cantor Ph.D.
Department of Biochemistry
University of Wisconsin-Madison, Madison, WI, USA
Chemical screening studies have identified drug sensitivities across hundreds of cancer cell lines but most putative therapeutics fail to translate. Discovery and development of drug candidates in models that more accurately reflect nutrient levels in human blood is a major challenge. Here we performed high-throughput screens in conventional versus Human Plasma-Like Medium (HPLM) to identify compounds that were "missed" when screening using the artificial culture condition. Sets of conditional anticancer compounds spanned phases of clinical development and included non-oncology drugs were assessed. […] We also traced conditional phenotypes for several chemotherapeutics to availability of HPLM-specific metabolites and confirmed others for compounds whose reported targets are encoded by nonessential genes. Our findings establish generalizable strategies for exploiting conditional lethality in HPLM to reveal therapeutic candidates and mechanisms of action in cancer cells.
Described herein are the results of each viability screens against three cell lines: NOMO1 (an acute myeloid leukemia cell line); P12-Ichikawa (a T-cell acute lymphoblastic leukemia); and SEM (a B-cell ALL). Each assay was screened using 3 different cell culture media: homemade human plasma-Like medium with 10% dialyzed fetal bovine serum (HPLM+ds); RPMI1640 with 10% untreated FBS and 5mM glucose (RPMI+s); and RPMI1640 with 10% dialyzed fetal bovine serum and 5 mM glucose (RPMI+ds).
PROTOCOL TABLE (as described by Inglese J, Shamu CE and Guy RK. 2007)
SEQUENCE No. (e.g., 1, 2, 3, etc.); […] (e.g., Cells, Incubation, Reagent, etc.); VALUE and DESCRIPTION.
1; Cells; 5 uL; white, solid bottom 1536-well Greiner assay plate.
2; Compounds; 23 nL; Kalypsis pin tool (Wako USA) equipped with a 1536-well pin head to transfer to the assay plates.
3; Incubation; 48 hours; 37C incubation.
4; Reagent; 3 uL; CellTiter Glo (Promega).
5; Incubation; 5 min, room temperature
6; Detection; Luminescence, Viewlux PerkinElmer.
NOTES (numbers refer to Sequence numbers above)
1. Briefly, 5 ul of cell reagent was dispensed using a Multidrop Combi Dispenser. The NOMO1 and SEM cells were plated at 500 cells/well and the P12-Ichikawa line at 1000 cells/well.
2. After seeding the cells, 23 nL of MIPE 4.1 library compounds (in DMSO) were added to each plate using a Kalypsys 1536 Pintool dispenser. Bortezomib at final concentration of […] and DMSO were added to each plate as positive and negative controls respectively. For each screen, MIPE 4.1 compounds were added over an eleven-point concentration range […] in 3-fold dilutions.
3. Each plate was covered with a stainless steel gasketed lid to prevent evaporation and incubated for 48 hour at 37C, 95% relative humidity, and 5% CO2.
4-5. Three microliter CellTilter-GloTM luminescent substrate mix (Promega) reagent was added to the assay plate and incubated at room temperature for 5 min.
6. The luminescence signal was measured using a ViewLux (PerkinElmer) multiplate reader with a 2 second exposure time per plate. Data for each compound were normalized as percent viability such that measurements for DMSO and the empty well controls in each plate were defined as 100% and 0%, respectively.
For `N#CC1(c2ccc(NC(=O)c3cccnc3NCc3ccncc3)cc2)CCCC1`, the “viability” value was 105%. For the compound `COc1ccnc(CS(=O)c2nc3ccc(OC(F)F)cc3[nH]2)c1OC` (stereo not given), the “viability” value is 95.6%. Same read-out and setting: the result for `O=c1oc2cc(O)ccc2s1` reads 99.6%; that for `CC(C)(CO)[C@@H](O)C(=O)NCCC(=O)O`, 109%; that for `CCCCCOC(=O)Nc1nc(=O)n([C@@H]2O[C@H](C)[C@@H](O)C2O)cc1F` (stereo not given in full), 101%. On the same count and under the same terms, the same measure for `O=C1NC(=O)C(c2cnc3ccccn23)=C1c1cn2c3c(cccc13)CN(C(=O)N1CCOCC1)CC2`: 111%.

On to `O=c1[nH]cnc2[nH]ncc12`, for which the “viability” value is 93.4%. Same read-out and setting: the same measure for `CCC1(C)CC(=O)NC1=O` (stereo not given): 91.4%; for `CC[C@@H]([C@H](C)O)n1ncn(-c2ccc(N3CCN(c4ccc(OCC5CO[C@@](Cn6cncn6)(c6ccc(F)cc6F)C5)cc4)CC3)cc2)c1=O` (stereo not given in full): 101%; for `Cc1cnc(C(=O)NCCc2ccc(S(=O)(=O)NC(=O)NC3CCCCC3)cc2)cn1`: 86.8%. On the same count and under the same terms, the same measure for `NC1CCC(Nc2nc(Nc3ccc(C(=O)N4CCCCC4)cc3)c3ncn(-c4cccc(F)c4)c3n2)CC1` (stereo not given): 107%. For `CSc1cccc(Nc2ncc3cc(-c4c(Cl)cccc4Cl)c(=O)n(C)c3n2)c1`, the “viability” value is 98.7%. Regarding `NC1=N[C@@]2(c3cc(NC(=O)c4ccc(F)cn4)ccc3F)COC[C@@H]2CS1`, the Potency is 0.372 µM (active).

As for `CN(C)CC(=O)N1CCC(c2ccc(NC(=O)c3ncc(C#N)[nH]3)c(C3=CCCCC3)c2)CC1`, the “viability” value was 97.8%.

`CC(C)(C)c1cc(C(=O)O)c(NC(=O)Nc2ccc3[nH]ncc3c2)s1`: the “viability” value was 100%. `CCCCc1ccc(NS(=O)(=O)c2ccc(C)c(C(=O)N3CCN(c4cccc(C)c4C)CC3)c2)cc1`: the “viability” value was 93.3%. On to `C[C@@H]1COCCN1c1cc(C2(S(C)(=N)=O)CC2)nc(-c2ccnc3[nH]ccc23)n1` (stereo not given in full), for which the Potency was 4.67 µM (active). Turning to `O=C(O)c1cccnc1Nc1cccc(C(F)(F)F)c1`, the “viability” value is 103%. Regarding `N#CC1(c2cccc(C(=O)Nc3cc(Oc4ccc5nc(NC(=O)C6CC6)sc5n4)ccc3F)c2Cl)CC1`, the Potency was 3.72 µM (active).

Turning to `CC(C)(Sc1ccc(CCN(CCCCC2CCCCC2)C(=O)NC2CCCCC2)cc1)C(=O)O`, the “viability” value is 118%. For the compound `CC(Cc1ccc(O)c(O)c1)(NN)C(=O)O` (stereo not given), the “viability” value was 103%.

Consider `COc1cc(C)c(C=CC(C)=CC=CC(C)=CC(=O)O)c(C)c1C`, for which the “viability” value is 92%.

On to `CC(C)(Sc1cc(C(C)(C)C)c(O)c(C(C)(C)C)c1)Sc1cc(C(C)(C)C)c(O)c(C(C)(C)C)c1`, for which the “viability” value was 99.2%. For the compound `COc1ccc2cc(-c3nc(-c4ccc(S(C)=O)cc4)[nH]c3-c3ccncc3)ccc2c1` (stereo not given), the “viability” value was 124%. Same read-out and setting: the result for `COc1ncc(-c2ccc3c(Nc4cc(Oc5cc(F)cc(F)c5)cc(C(=O)O)c4)c(S(=O)(=O)NC4CC4)cnc3c2)c(OC)n1` reads 108%; that for `COc1ccc(-c2c(-c3ccc(O)cc3O)n[nH]c2C)cc1`, 87.5% [at 92.2 µM]. With `CC1(C)OC2=C(C(=O)c3ccccc3C2=O)[C@H](NCc2ccccc2)[C@H]1O`, the Potency was 4.18 µM (active). For the compound `N=C1SC(=Cc2ccc(-c3ccc4c(c3)C(=O)NC4=O)o2)C(=O)N1c1ccc(Br)cc1`, the “viability” value is 93.5%. Regarding `O=C(C=Cc1ccc(O)cc1)c1ccc(O)cc1O`, the “viability” value is 92.8%.

In the case of `Cc1nc2ccc(CN(C)c3ccc(C(=O)N[C@@H](CCC(=O)O)C(=O)O)s3)cc2c(=O)[nH]1`, the Potency is 0.418 µM (active). The same measure, in the same setting: the same measure for `O=C(Nc1cccnc1)N1CCC(Cc2cccc(Oc3ccc(C(F)(F)F)cn3)c2)CC1`: 10.5 µM (active).

On to `Cc1cccc(C)c1OCC(=O)N[C@@H](Cc1ccccc1)[C@@H](O)C[C@H](Cc1ccccc1)NC(=O)[C@H](C(C)C)N1CCCNC1=O`, for which the “viability” value is 95.4%. On the same count and under the same terms, the result for `COC1CCC(C(=O)c2ccc3nc4c(cc3c2)CCCO4)CC1` (stereo not given) reads 88.8%. `CCN(CC)CCNC(=O)c1ccc2nc(-c3ccccc3)c(-c3ccc(CN4CCC(n5c(=O)[nH]c6ccccc65)CC4)cc3)nc2c1`: the Potency was 8.33 µM (active).

Regarding `O=c1cc(CN2CCOCC2)occ1OCCCCCSc1ccnc2cc(C(F)(F)F)ccc12`, the “viability” value was 98.9%.

In the case of `S=P(N1CC1)(N1CC1)N1CC1`, the “viability” value was 103%. `Cn1cc(-c2ccc(F)c(C(F)(F)F)c2)nc1C1CCN(c2ncnc3[nH]ncc23)CC1`: the “viability” value was 95.3%. For `Cc1ccc(C2=Nc3ccc(Cl)cc3OC2)cc1`, the “viability” value was 90.9%. On to `O=C1NC(=O)C(=Cc2ccc(-c3ccc(F)cc3O)o2)S1`, for which the “viability” value was 92.2%. As to `Cc1noc(NS(=O)(=O)c2ccc(N)cc2)c1C`, the “viability” value was 103%.

Usually viability stands for a read-out of living cells in per cent, often relative to untreated cells.
